We go through five compounds from PubChem BioAssay (EPA / NIEHS).

Records with an inconclusive call do not appear. Active and inactive are the calls of the source. Rule for the calls, unless noted: active = hit-call score of the fitted dose curve at least 0.9, where 1 is the maximum; inactive = score below 0.9.

Assay [1] has as its target Paired box protein Pax-6 (Homo sapiens) (UniProt P26367). The experiment in a line: ATG_Pax6_CIS: Attagene CIS-FACTORIAL HepG2 Assay for human Paired Box 6 (PAX6) (AID 2282956). The following applies: HepG2 CIS-FACTORIAL PAX6 reporter transcription, RNA readout; actives raise or lower the signal. A digest of the protocol:
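HepG2 cells transiently transfected with multiplexed cis-promoter reporter units (endogenous TF activity) were dosed for 24 h. Reporter mRNA was quantified by RT-PCR, 6-FAM labeling, HpaI digestion and capillary electrophoresis; bidirectional fitting versus DMSO baseline.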

A short description of assay [2]: ATG_RORE_CIS: Attagene CIS-FACTORIAL HepG2 Assay for human RAR-related Orphan Receptor Element (RORE) (AID 2282959). The following applies: HepG2 Attagene cis-factorial RORE reporter, mRNA; actives raise or lower the signal. A digest of the protocol: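 Readout: fluorescent reporter mRNA by RT-PCR plus capillary electrophoresis, 24 h after dosing transfected HepG2 cells. Endogenous transcription factor activity on a cis promoter element is measured. Gain or loss of signal fitted against DMSO.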

Assay [3] can be described thus: ATG_Sox_CIS: Attagene CIS-FACTORIAL HepG2 Assay for human SRY-box transcription factor (SOX) (AID 2282960). The following applies: HepG2 Attagene cis-factorial SOX reporter, mRNA; actives raise or lower the signal. Put shortly: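 Read-out: fluorescent RT-PCR products of SOX1-linked reporter transcripts resolved by capillary electrophoresis, fitted bidirectionally against DMSO. Transiently transfected HepG2 cells, 24 h after chemical exposure, endogenous transcription factor activity.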

Assay [4] addresses Transcription factor Sp1 (Homo sapiens) (UniProt P08047). The assay is described as follows: ATG_Sp1_CIS: Attagene CIS-FACTORIAL HepG2 Assay for human Specificity Protein 1 (Sp1) (AID 2282961). The following applies: HepG2 Sp1 cis-reporter transcription, actives raise or lower the signal. A digest of the protocol:
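Read-out: fluorescence of 6-FAM-labeled, HpaI-digested RT-PCR products separated by capillary electrophoresis. HepG2 cells carried transfected cis-element reporter units and were exposed to chemicals for 24 h; gain or loss of signal fitted relative to DMSO.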

The nature of assay [5]: ATG_SREBP_CIS: Attagene CIS-FACTORIAL HepG2 Assay for human Sterol Regulatory Element Binding (SREBP) (AID 2282962). The following applies: HepG2 Attagene cis-factorial SREBP reporter, mRNA; actives raise or lower the signal. A digest of the protocol: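 HepG2 cells transiently transfected with multiplexed cis-element reporter units report endogenous transcription factor activity. After 24 h of chemical exposure, reporter mRNA was quantified by RT-PCR, 6-FAM labelling, HpaI digestion and capillary electrophoresis; bidirectional fits used DMSO as baseline.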

The target of assay [6] is Signal transducer and activator of transcription 3 (Homo sapiens) (UniProt P40763). The assay is described as follows: ATG_STAT3_CIS: Attagene CIS-FACTORIAL HepG2 Assay for human Signal Transducer and Activator of Transcription 3 (STAT3) (AID 2282963). The following applies: HepG2, Attagene cis-factorial STAT3 reporter transcription; actives raise or lower the signal. A digest of the protocol:
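Values derive from bidirectional fits relative to DMSO of reporter mRNA levels, measured by RT-PCR with capillary electrophoresis, in HepG2 cells carrying transiently transfected cis-regulated reporter units and exposed 24 h.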

Assay [7] in a line: ATG_TA_CIS: Attagene CIS-FACTORIAL HepG2 Assay for human TA Basal Promoter (AID 2282964). The following applies: HepG2 Attagene CIS-factorial TA basal promoter reporter; actives raise or lower the signal. A digest of the protocol:
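Read-out: fluorescent reporter-transcript fragments resolved by capillary electrophoresis after RT-PCR and HpaI digestion. Source: HepG2 cells carrying transiently transfected multi-reporter cis constructs, treated 24 h. Endpoint fitted bidirectionally relative to DMSO.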

The nature of assay [8]: ATG_TCF_b_cat_CIS: Attagene CIS-FACTORIAL HepG2 Assay for human T-Cell-Factor with beta-catenin (TCF/b-cat) (AID 2282965). The following applies: HepG2 TCF/beta-catenin cis-reporter transcription, actives raise or lower the signal. A digest of the protocol:
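HepG2, transient MRTU transfection, cis-element-driven reporters (endogenous TFs). 24 h compound exposure. Readout: reporter mRNA by RT-PCR + 6-FAM primer extension, HpaI digest, capillary electrophoresis. Gain/loss fit vs DMSO baseline.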

The nature of assay [9]: ATG_TGFb_CIS: Attagene CIS-FACTORIAL HepG2 Assay for human Transforming Growth Factor (TGF) (AID 2282967). The following applies: HepG2 Attagene CIS TGFb reporter, mRNA transcription; actives raise or lower the signal. A digest of the protocol: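 Transient MRTU transfection of HepG2 (FuGene 6). Dose 24 h. TriZol RNA, oligo(dT) RT, PCR, 6-FAM primer extension, HpaI cut, CE. Bidirectional fit, DMSO = baseline.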

The nature of assay [10]: ATG_VDRE_CIS: Attagene CIS-FACTORIAL HepG2 Assay for human Vitamin D Receptor Element (VDRE) (AID 2282968). The following applies: HepG2 VDRE cis-reporter transcription, actives raise or lower the signal. A digest of the protocol: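 Cell-based multiplexed reporter format in human liver HepG2 cells, 24 h post-dose. Fluorescence from capillary electrophoresis of reporter cDNA gives the signal, with DMSO as negative control and baseline.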

The target of assay [11] is X-box-binding protein 1 (Homo sapiens) (UniProt P17861). The assay is described as follows: ATG_Xbp1_CIS: Attagene CIS-FACTORIAL HepG2 Assay for human X-box Binding Protein 1 (XBP1) (AID 2282972). The following applies: HepG2 XBP1 cis-element reporter, Attagene multiplex; actives raise or lower the signal. Put shortly: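 HepG2 cells transiently transfected with cis-regulated multiple reporter transcription units; endogenous transcription factor activity measured 24 hours after chemical dosing. Reporter mRNA quantified by RT-PCR, 6-FAM primer extension, HpaI digestion and capillary electrophoresis; bidirectional fitting versus DMSO.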

Assay [12] in a line: ATG_PPRE_CIS: Attagene CIS-FACTORIAL HepG2 Assay for human Peroxisome Proliferator-activated Response Element (PPRE) (AID 2282958). The following applies: HepG2 PPRE cis-element reporter, Attagene transcription factor profiling; actives raise or lower the signal. A digest of the protocol:
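Read-out: fluorescent reporter mRNA fragments resolved by capillary electrophoresis after RT-PCR. HepG2 cells carried transiently transfected PPRE-driven cis reporter constructs and were dosed for 24 h; gain or loss of signal fitted relative to DMSO.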

The nature of assay [13]: ATG_TAL_CIS: Attagene CIS-FACTORIAL HepG2 Assay for human TAL Basal Promoter (AID 2282966).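 Note: background control endpoint measuring basal TAL promoter reporter mRNA not a specific factor.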 The following applies: HepG2 Attagene cis-factorial TAL promoter reporter; actives raise or lower the signal. A digest of the protocol:
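Fluorescence of labelled reporter cDNA fragments, resolved by capillary electrophoresis, gave the readout. Human HepG2 liver cells carried transiently transfected cis-element reporter units and were treated for 24 hours; activity was fitted bidirectionally against DMSO.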

Assay [14] in a line: ATG_M_19_TRANS: Attagene TRANS-FACTORIAL HepG2 Assay for M19 Transcription Factor (Internal Marker) (AID 2282974; active = hit-call score of the fitted dose curve at least 0.9, where 1 is the maximum). The following applies: HepG2 Attagene TRANS-FACTORIAL M19 internal marker reporter. Put shortly:
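24 h chemical exposure of transiently transfected HepG2 (MRTU library). RNA → oligo(dT) RT → PCR → 6-FAM labelling → HpaI cut → CE fluorescence. Positive-direction fit vs DMSO baseline; background internal-marker readout.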

Assay [15] in a line: ATG_GAL4_TRANS: Attagene TRANS-FACTORIAL HepG2 Assay for GAL4 (Internal Marker) (AID 2282976; active = hit-call score of the fitted dose curve at least 0.9, where 1 is the maximum). The following applies: HepG2 Attagene TRANS GAL4 internal marker reporter. A digest of the protocol: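 First, HepG2 cells were transfected with reporter units under GAL4-UAS control. Next, they were treated with chemical for 24 h. Finally, RNA was reverse-transcribed, PCR-amplified, FAM-labelled and resolved by capillary electrophoresis, with induction scored against DMSO.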

The target of assay [16] is Nuclear receptor subfamily 1 group I member 3 (Homo sapiens) (UniProt Q14994). The experiment in a line: ATG_CAR_TRANS: Attagene TRANS-FACTORIAL HepG2 Assay for human Constitutive Androstane Receptor (CAR) (AID 2282969; active = hit-call score of the fitted dose curve at least 0.9, where 1 is the maximum;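 note: activators raise reporter mRNA above DMSO so AC50 marks induction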). The following applies: HepG2 Attagene TRANS-FACTORIAL CAR reporter. Put shortly: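 HepG2 cells transiently transfected with GAL4-UAS reporter units; TRANS format reads activity of exogenous chimeric NR-Gal4 protein. After 24 h dosing, reporter mRNA quantified by RT-PCR, 6-FAM labelling and capillary electrophoresis; gain of signal fitted against DMSO.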

The target in assay [17] is Steroid hormone receptor ERR1 (Homo sapiens) (UniProt P11474). The assay is described as follows: ATG_ERRa_TRANS: Attagene TRANS-FACTORIAL HepG2 Assay for human Estrogen-Related Receptor alpha (ERRa) (AID 2282971; active = hit-call score of the fitted dose curve at least 0.9, where 1 is the maximum). The following applies: HepG2 Attagene TRANS reporter, ERRa transactivation. Put shortly: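 Reporter transcript induction was quantified by RT-PCR and capillary electrophoresis of FAM-labelled, HpaI-cut products after 24 h treatment of HepG2 cells carrying transiently transfected GAL4-UAS reporter units and an exogenous ERRa-Gal4 fusion; activity scored as increase over DMSO.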

Assay [18] can be described thus: ATG_PXRE_CIS: Attagene CIS-FACTORIAL HepG2 Assay for human Pregnane X Receptor Element (PXRE) (AID 2282957). The following applies: HepG2 Attagene CIS-FACTORIAL PXRE reporter, mRNA; actives raise or lower the signal. A digest of the protocol:
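Transfect HepG2 with MRTUs (cis promoter elements); dose chemical, incubate 24 h; isolate RNA, RT with oligo(dT), PCR, 6-FAM label, HpaI cut, CE. Gain/loss fit vs DMSO.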

Assay [19] concerns the target Estrogen receptor (Homo sapiens) (UniProt P03372). The assay is described as follows: ATG_ERa_TRANS: Attagene TRANS-FACTORIAL HepG2 Assay for human Estrogen Receptor alpha (ERa) (AID 2282970; active = hit-call score of the fitted dose curve at least 0.9, where 1 is the maximum). The following applies: HepG2 Attagene TRANS ERa GAL4 reporter, mRNA. Put shortly:
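Human liver HepG2, transient transfection of multiple GAL4-UAS reporter units; TRANS format (exogenous NR-Gal4 chimera). 24 h dosing. Readout: reporter mRNA, RT-PCR, 6-FAM primer extension, HpaI digest, capillary electrophoresis. Positive direction vs DMSO.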

What is called AC50 is the concentration giving half of the maximal activity seen.

Sequence of Transcription factor Sp1 (Homo sapiens) (P08047 whole entry, looked up): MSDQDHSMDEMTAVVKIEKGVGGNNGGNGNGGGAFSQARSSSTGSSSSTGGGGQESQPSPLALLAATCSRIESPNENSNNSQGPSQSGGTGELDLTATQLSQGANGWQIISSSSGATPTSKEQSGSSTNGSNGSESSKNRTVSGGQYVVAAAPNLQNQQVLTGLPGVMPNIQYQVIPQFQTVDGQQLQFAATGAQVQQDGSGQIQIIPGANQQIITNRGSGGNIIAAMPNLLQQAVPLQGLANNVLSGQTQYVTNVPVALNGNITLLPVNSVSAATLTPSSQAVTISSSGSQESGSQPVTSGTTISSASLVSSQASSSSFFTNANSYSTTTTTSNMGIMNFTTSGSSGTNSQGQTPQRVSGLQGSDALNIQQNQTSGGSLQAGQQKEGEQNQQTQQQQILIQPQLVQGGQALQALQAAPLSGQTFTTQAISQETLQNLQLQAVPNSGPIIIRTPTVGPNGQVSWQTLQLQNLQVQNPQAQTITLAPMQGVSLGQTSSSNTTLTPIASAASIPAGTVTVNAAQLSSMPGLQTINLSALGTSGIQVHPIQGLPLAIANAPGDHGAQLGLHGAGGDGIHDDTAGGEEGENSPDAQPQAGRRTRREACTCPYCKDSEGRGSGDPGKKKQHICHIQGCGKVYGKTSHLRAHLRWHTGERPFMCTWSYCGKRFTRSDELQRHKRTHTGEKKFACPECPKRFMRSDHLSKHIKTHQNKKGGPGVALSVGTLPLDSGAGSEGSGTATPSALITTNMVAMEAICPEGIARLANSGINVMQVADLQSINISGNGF
Sequence of X-box-binding protein 1 (Homo sapiens) (P17861 whole entry, looked up): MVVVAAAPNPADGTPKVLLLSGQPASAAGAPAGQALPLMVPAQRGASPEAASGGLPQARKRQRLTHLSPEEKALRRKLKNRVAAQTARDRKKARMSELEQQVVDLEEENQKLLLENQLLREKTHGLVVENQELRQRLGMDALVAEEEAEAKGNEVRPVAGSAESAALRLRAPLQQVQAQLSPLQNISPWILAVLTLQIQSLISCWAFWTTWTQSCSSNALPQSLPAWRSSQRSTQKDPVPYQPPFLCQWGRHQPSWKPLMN
Sequence of Signal transducer and activator of transcription 3 (Homo sapiens) (P40763 whole entry, looked up): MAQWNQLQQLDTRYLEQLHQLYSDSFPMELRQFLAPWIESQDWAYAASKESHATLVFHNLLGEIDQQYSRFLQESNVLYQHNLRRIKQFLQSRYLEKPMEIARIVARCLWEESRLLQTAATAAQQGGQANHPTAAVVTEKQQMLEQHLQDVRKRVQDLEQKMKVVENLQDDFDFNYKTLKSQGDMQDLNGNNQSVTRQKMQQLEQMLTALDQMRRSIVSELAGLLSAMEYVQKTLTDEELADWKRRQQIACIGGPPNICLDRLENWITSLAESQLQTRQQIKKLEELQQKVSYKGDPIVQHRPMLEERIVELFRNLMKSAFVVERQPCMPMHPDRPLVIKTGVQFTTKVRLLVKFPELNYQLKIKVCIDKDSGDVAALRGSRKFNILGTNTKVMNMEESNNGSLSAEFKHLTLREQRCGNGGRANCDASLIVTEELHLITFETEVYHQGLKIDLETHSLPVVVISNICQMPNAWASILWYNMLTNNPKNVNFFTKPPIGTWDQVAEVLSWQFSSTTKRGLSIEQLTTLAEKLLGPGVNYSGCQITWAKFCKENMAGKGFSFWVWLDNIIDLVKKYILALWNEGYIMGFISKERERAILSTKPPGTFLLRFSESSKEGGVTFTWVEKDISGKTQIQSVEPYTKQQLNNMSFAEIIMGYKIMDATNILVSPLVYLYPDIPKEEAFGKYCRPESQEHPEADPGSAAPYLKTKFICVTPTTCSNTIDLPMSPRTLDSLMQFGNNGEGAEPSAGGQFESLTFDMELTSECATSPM
Sequence of Paired box protein Pax-6 (Homo sapiens) (P26367 whole entry, looked up): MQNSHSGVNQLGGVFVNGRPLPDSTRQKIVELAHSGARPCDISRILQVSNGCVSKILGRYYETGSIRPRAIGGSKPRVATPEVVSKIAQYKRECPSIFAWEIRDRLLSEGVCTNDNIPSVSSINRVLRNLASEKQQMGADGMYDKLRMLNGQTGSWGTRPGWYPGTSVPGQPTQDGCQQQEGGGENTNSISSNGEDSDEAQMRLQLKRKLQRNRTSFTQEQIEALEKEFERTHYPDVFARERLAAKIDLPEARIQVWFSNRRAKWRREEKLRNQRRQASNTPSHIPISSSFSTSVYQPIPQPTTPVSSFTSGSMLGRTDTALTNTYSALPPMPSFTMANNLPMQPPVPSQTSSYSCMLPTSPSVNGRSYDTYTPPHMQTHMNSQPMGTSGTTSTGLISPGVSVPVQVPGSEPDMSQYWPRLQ
Sequence of Nuclear receptor subfamily 1 group I member 3 (Homo sapiens) (Q14994 whole entry, looked up, the tested form may be a part): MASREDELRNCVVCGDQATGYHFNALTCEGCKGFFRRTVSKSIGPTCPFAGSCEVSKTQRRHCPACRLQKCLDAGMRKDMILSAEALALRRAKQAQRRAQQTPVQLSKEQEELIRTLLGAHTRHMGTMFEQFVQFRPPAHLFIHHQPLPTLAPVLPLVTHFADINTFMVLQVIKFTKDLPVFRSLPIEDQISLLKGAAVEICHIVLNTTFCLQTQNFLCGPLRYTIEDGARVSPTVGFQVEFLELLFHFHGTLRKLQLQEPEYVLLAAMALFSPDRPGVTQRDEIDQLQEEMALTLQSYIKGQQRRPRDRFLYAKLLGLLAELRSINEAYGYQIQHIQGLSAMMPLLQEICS
Sequence of Estrogen receptor (Homo sapiens) (P03372 whole entry, looked up, the tested form may be a part): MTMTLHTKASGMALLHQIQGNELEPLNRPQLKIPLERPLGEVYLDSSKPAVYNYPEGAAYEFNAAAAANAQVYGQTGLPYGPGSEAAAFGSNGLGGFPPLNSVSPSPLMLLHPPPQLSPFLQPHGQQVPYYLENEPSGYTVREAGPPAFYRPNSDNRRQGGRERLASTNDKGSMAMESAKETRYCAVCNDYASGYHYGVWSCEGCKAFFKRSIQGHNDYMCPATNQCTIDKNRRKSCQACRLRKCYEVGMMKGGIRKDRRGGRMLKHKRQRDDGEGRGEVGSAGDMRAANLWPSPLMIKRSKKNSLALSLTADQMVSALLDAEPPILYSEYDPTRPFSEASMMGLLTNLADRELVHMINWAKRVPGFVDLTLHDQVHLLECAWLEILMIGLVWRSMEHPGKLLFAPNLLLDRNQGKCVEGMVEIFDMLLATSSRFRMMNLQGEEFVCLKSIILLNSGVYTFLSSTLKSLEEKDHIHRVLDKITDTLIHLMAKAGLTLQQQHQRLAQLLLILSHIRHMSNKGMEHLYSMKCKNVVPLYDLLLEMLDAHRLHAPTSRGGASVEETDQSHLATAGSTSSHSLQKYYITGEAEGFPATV
Sequence of Steroid hormone receptor ERR1 (Homo sapiens) (P11474 whole entry, looked up, the tested form may be a part): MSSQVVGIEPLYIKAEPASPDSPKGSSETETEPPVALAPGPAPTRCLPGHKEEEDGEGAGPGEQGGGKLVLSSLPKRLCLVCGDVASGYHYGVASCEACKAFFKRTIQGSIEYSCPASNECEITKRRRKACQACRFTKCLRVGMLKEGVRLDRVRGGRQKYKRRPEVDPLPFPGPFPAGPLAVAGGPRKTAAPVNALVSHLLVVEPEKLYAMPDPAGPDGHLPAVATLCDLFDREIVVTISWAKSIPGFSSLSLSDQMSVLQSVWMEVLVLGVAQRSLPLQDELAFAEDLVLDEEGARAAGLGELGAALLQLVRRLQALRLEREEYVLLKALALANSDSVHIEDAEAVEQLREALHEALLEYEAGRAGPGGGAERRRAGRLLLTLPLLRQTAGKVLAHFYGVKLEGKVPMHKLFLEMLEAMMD

Regarding `O=P(O)(O)Oc1ccccc1`, the result in assay [1], in assay [2], in assay [3], in assay [4], in assay [5] and in assay [6] was inactive. The compound was classed as inactive in [7], in [8], in [9], in assay [10] and in assay [11].
With `C=CC(=O)OCCOC1C2CCC1C1CC=CC12` (stereo not given), the outcome in assay [1], in [12], in assay [2], in assay [3], in [5] and in assay [6] was inactive. Besides, the compound was classed as inactive in assay [8], in assay [13], in assay [9], in assay [10], in assay [14] and in assay [15].
`COC(=O)C1=C(C)NC(C)=C(C(=O)OCC(C)C)C1c1ccccc1[N+](=O)[O-]` (stereo not given): the compound was called inactive in assay [1], in assay [3], in assay [4], in assay [5], in assay [6] and in assay [8]. The compound was called inactive in assay [9], in assay [16], in [11] and in [15].
For `COC(=O)c1ccccc1OC`, the outcome in [1], in assay [12], in assay [2], in [3], in assay [4] and in [5] was inactive. The result in assay [6], in assay [7], in assay [8], in assay [13], in assay [9] and in assay [17] was inactive. For the same compound, in [11], the call was inactive.
Consider `O=c1c2ccccc2oc2ccccc12`, for which the half-maximal activity concentration (AC50) in assay [18] is 27.1 µM (active); in assay [19] it was 27.8 µM (active). The outcome in [2], in assay [3], in assay [4], in assay [7], in assay [8] and in [13] was inactive. Besides, the outcome in [9], in [10], in [16], in assay [11], in [14] and in [15] was inactive.
